Inconclusive results are not listed. Activity calls are given as the source filed them. Calls follow the shape of the dose curve; as a rule, active = well fitted inhibition curve with a large enough effect; inconclusive = small, poorly fitted or top-dose-only effect; inactive = flat fitted curve, though single readings scatter.
How the values were obtained:
Test in all cases: qHTS profiling for inhibitors of Plasmodium falciparum proliferation (AID 504749); also: nearly all actives have a fitted effect of over 60% in size
Conditions in all cases: P. falciparum in erythrocytes, SYBR Green DNA, 72 h; series mostly up to 28.7 µM
[1] = test system: DFO2036
Outline: (§1)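 P. falciparum-infected erythrocytes (0.3% parasitemia, 2.5% hematocrit) incubated with compound 72 h at 37 C, 5% CO2. Parasite DNA detected by SYBR Green after lysis, overnight at room temperature; normalised to 0.29 uM artemisinin and DMSO.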

[2] = test system: DIV14
Outline: as §1

[3] = test system: DIV17
Outline: as §1

[4] = test system: DIV30
Outline: as §1

[5] = test system: Dd2
Outline: as §1

[6] = test system: ECU
Outline: as §1

[7] = test system: FAB9
Outline: as §1

[8] = test system: GB4
Outline: as §1

[9] = test system: HB3
Outline: as §1

[10] = test system: ICS
Outline: as §1

Measured: Potency
Potency is read from the fitted curve at half-maximal effect.

N=C(N)N1CCc2ccccc2C1
inactive: all assays above

CC(=O)Nc1ccc(OC(=O)c2ccccc2OC(C)=O)cc1
inactive: all assays above

CCCCCCCCCCCCCC(=O)OC(C)C
not listed: [4]
inactive: all other assays above

CC(=O)N[C@@H](CCC(=O)O)C(=O)O
not listed: [8]
inactive: all other assays above

CCN(CC)CCNc1ccc(CO)c2sc3ccccc3c(=O)c12
active: [1] 0.447 µM | [2] 4.26 µM | [3] 2.39 µM | [4] 9.53 µM | [5] 2.24 µM | [6] 0.708 µM | [8] 1.2 µM | [9] 8.91 µM | [10] 2 µM

CCN(CC)CCNC(=O)c1cc(Br)c(N)cc1OC
inactive: all assays above

CCCN(CCc1cccs1)[C@H]1CCc2c(O)cccc2C1
active: [1] 10 µM | [2] 4.26 µM | [3] 3.01 µM | [4] 5.36 µM | [5] 2.51 µM | [6] 2.82 µM | [8] 1.69 µM | [9] 10 µM | [10] 0.794 µM

Clc1cccc(C(c2ccc3nc[nH]c3c2)n2ccnc2)c1 (stereo not drawn)
active: [1] 10 µM | [2] 15.1 µM | [3] 13.5 µM | [4] 12 µM | [6] 3.16 µM | [8] 12 µM | [10] 5.62 µM

Nc1ccc(C(=O)NCC(=O)O)cc1
inactive: all assays above

O=c1[nH]c(=O)n([C@H]2C[C@H](O)[C@@H](CO)O2)cc1F
inactive: all assays above

O=C(CCN1CCN2CCCC2C1)N1c2ccccc2Sc2ccc(Cl)cc21 (stereo not drawn)
inactive: [1] | [7] | [9]
active: [2] 4.26 µM | [3] 5.36 µM | [5] 6.31 µM | [6] 14.1 µM | [10] 5.01 µM

NS(=O)(=O)c1cc(C(=O)O)cc(N2CCCC2)c1Oc1ccccc1
inactive: all assays above

CC(C)(C)NC[C@H](O)COc1nsnc1N1CCOCC1
active: [1] 6.31 µM | [2] 3.38 µM | [3] 3.38 µM | [5] 5.62 µM | [6] 7.94 µM | [8] 7.57 µM | [9] 3.55 µM | [10] 1.26 µM

COc1ccc(-c2cc(C(F)F)nn2-c2ccc(S(N)(=O)=O)cc2)cc1F
inactive: all assays above

CC(C)CCCC(C)N (stereo not drawn)
inactive: all assays above

COc1cc(C(=S)N2CCOCC2)ccc1O
inactive: all assays above

CC(=O)Nc1ccc(CC(=O)O)cc1
inactive: all assays above

CCOC(=O)c1ccc(N)cc1
inactive: all assays above

C=C[C@@]1(C)CC(=O)[C@]2(O)[C@@]3(C)[C@@H](O)CCC(C)(C)[C@@H]3[C@H](O)[C@H](OC(C)=O)[C@@]2(C)O1
inactive: all assays above

CCCCCCCCCCCCSCCOCCO
inactive: all assays above

O=C(O)c1ccc(S(=O)(=O)N(Cl)Cl)cc1
inactive: all assays above

O=C(Oc1cccc2cccnc12)c1ccccc1
not listed: [8] | [10]
inactive: all other assays above

Nc1ccc(S(=O)(=O)Nc2cnc3ccccc3n2)cc1
inactive: all assays above

O=C(O)C1(C(=O)O)CCC1.[NH2-].[NH2-].[Pt+2]
active: [9] 10 µM
not listed: [5] | [10]
inactive: all other assays above

CCCCCCCCCCCCCCCC(=O)O
inactive: all assays above

CCN(CC)CCNC(=O)COc1ccc(OC)cc1
not listed: [8]
inactive: all other assays above

COP(=O)(OC)OC(c1ccc(Cl)cc1)P(=O)(OC)OC (stereo not drawn)
inactive: all assays above

CC(=O)O[C@H]1C[C@@H]2CC[C@@H]3[C@H](CC[C@@]4(C)[C@H]3C[C@H]([N+]3(C)CCCCC3)[C@@H]4OC(C)=O)[C@@]2(C)C[C@@H]1N1CCCCC1
inactive: [1] | [4] | [6] | [7]

Source: PubChem BioAssay (NCATS)
